In PubChem BioAssay (NCI) one finds growth data, which are given here for 13 molecules.

This is part of a sample that, as a whole, favours compounds with a hit. Of some 83,000 tested, about 20% had one in any assay.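 Negative percent growth values reflect cell death: -40 means 40% of the cells present at the start died, and -100 means all died.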 Unmarked numbers belong to inactive results. The source made the active and inactive calls. How the source made its calls: active means growth percent below 10; inactive means the rest.

Common to all, as to assay: NCI-60 one-dose screen, 48 h (100 = growth as untreated, 0 = no growth, -100 = all killed)
What all share (conditions): 10 µM unless noted

Test [1] relates to HCT-15 colon.
In test [2] the test system is HT29 colon.
Test [3] relates to SNB-75 CNS.
Test [4] concerns SNB-19 CNS.
Test [5] relates to U251 CNS.
Test [6] relates to PC-3 prostate.
The test system of test [7] is SK-MEL-5 melanoma.
Test [8] has as its system UACC-62 melanoma.
Test [9] has as its system LOX IMVI melanoma.
The test system of test [10] is SK-MEL-28 melanoma.
Test [11] relates to SK-MEL-2 melanoma.
Test [12] relates to EKVX NSCLC.
Test [13] relates to UO-31 renal.
For test [14], the system named is TK-10 renal.
The subject of test [15] is ACHN renal.
In test [16] the test system is CAKI-1 renal.
In test [17] the test system is A498 renal.
The test system of test [18] is HL-60(TB) leukemia.
For test [19], the system named is SN12C renal.
For test [20], the system named is CCRF-CEM leukemia.

On to `Nc1c(Cl)c(Cl)nc(C(=O)O)c1Cl`, for which the growth in [1] was 95%; in [2], 110%; in test [3], 71.4%; in test [4], 95.1%; in test [5], 94.2%; in [6], 84.9%. Further, the growth in test [7] was 108%; in [8], 92.4%; in test [9], 90.7%; in test [10] it was 120%; in [11] it was 92.5%; in test [12] it was 86.5%. In addition, the growth in test [13] was 71.1%; in [14], 99.2%; in [15], 88.2%; in [16] it was 90.1%; in test [17] it was 138%; in [18], 62.8%.

On to `CCCCn1c(=O)c(C(=O)NCc2ccccc2Cl)c(O)c2ccccc21`, for which the growth was 48.6% in test [1]; 75.5% in test [2]; 98.4% in [3]; 82.6% in test [4]; 68.2% in test [5]; 34.1% in test [6]. Also, the growth is 72.7% in test [7]; 88.5% in test [8]; 55.4% in test [9]; 103% in [10]; 94.3% in test [11]; 56.5% in test [12]. The growth in test [19] is 76.7%; in [13] it was 73.4%; in test [14], 84.3%; in test [16], 79.6%; in test [18] it was 60.7%; in test [20], 43.7%.

For `C[C@]12CC[C@H]3[C@@H](C[C@@H]4SC(Nc5ccccc5)=N[C@@]45C/C(=N/O)CC[C@]35C)[C@@H]1CCC2=O`, the growth was 44.3% in test [1]; 32.1% in test [2]; 76% in [3]; 60.3% in test [4]; 37.5% in test [5]; 60.5% in test [6]. The growth was 84.5% in test [7]; 86% in [8]; -4.53% (active) in test [9]; 73.3% in test [10]; 69% in test [11]; 86.6% in test [12]. Further, the growth in test [19] was 84.7%; in test [13] it was 91.5%; in [14] it was 102%; in test [16], 59.3%; in test [20] it was 8.6% (active).

For `N#CCN(CC#N)[N+](=O)[O-]`, the growth in [1] is 108%; in test [2], 103%; in [3], 89.8%; in test [4], 99.1%; in [5] it was 104%; in test [6] it was 95.4%. Further, the growth in test [7] was 103%; in test [8] it was 98.2%; in test [9], 109%; in test [10] it was 106%; in test [11], 105%; in [12], 104%. Besides, the growth was 94% in test [19]; 100% in test [14]; 110% in test [15]; 95.2% in [16]; 95% in test [17]; 115% in test [18]. Besides, the growth in test [20] was 85.2%.

Regarding `N#CC(N)c1ccccc1` (stereo not drawn), the growth in test [1] was 104%; in [2] it was 111%; in test [3] it was 97.4%; in test [4], 105%; in [5], 105%; in test [6] it was 104%. The growth in test [7] was 101%; in test [8] it was 99.5%; in test [9], 101%; in [10], 113%; in test [11], 122%; in test [19] it was 104%. Further, the growth in test [13] was 86.3%; in test [14] it was 109%; in test [15] it was 105%; in test [16], 102%; in test [18], 102%; in test [20], 107%.

For the molecule `CCCCCCCCCCCCCCCCCC1OCC(COC(=O)O[C@@H](C(=O)O[C@H]2C[C@@]3(O)[C@@H](OC(=O)c4ccccc4)[C@@H]4[C@]5(OC(C)=O)CO[C@@H]5C[C@H](O)[C@@]4(C)C(=O)[C@H](OC(C)=O)C(=C2C)C3(C)C)[C@@H](NC(=O)c2ccccc2)c2ccccc2)O1` (stereo partly drawn), the growth in test [1] is 99.4%; in [2], 5.3% (active); in [3] it was 37.7%; in test [4], 49.1%; in [5], 40.8%; in test [6], 39.9%. Further, the growth in [7] was 60.4%; in test [8] it was 43.1%; in [9] it was 37.5%; in test [10] it was 58.4%; in test [11], 59.5%; in test [12], 77.5%. In addition, the growth was 44.8% in [19]; 102% in [14]; 96.6% in test [15]; 82.8% in test [16]; 46% in test [17]; 4.84% (active) in [18]. Besides, the growth in test [20] was 18.5%.

As for `CC[C@H](C)[C@H](NC(=O)[C@H]1CCCCN1C)C(=O)N(C)[C@H](C[C@@H](OC(C)=O)c1cccc(C(=O)N[C@@H](Cc2ccccc2)C[C@H](C)C(=O)OC)n1)C(C)C`, the growth in test [1] was 8.45% (active); in [2], -5.46% (active); in test [3], 23.5%; in test [4], 33.1%; in test [5] it was 14.3%; in test [6] it was 18.9%. Besides, the growth in [7] was -14.5% (active); in test [8], 38.6%; in test [9] it was 14.6%; in [10] it was 62.8%; in test [11], 22.1%; in [12] it was 53.4%. Moreover, the growth in [13] was 40.7%; in test [14], 34.4%; in [15], 24.6%; in test [16] it was 25.4%; in test [17], -5.01% (active); in test [18] it was -42.9% (active). Besides, the growth in test [20] is 14.4%.

For `COc1cc(C=C2C(=O)NC(=O)NC2=O)ccc1O`, the growth was 103% in test [1]; 99.2% in test [2]; 96% in [3]; 96.7% in [4]; 98.7% in test [5]; 103% in [6]. Further, the growth is 109% in test [7]; 92.7% in test [8]; 102% in test [9]; 131% in test [10]; 153% in test [12]; 96.5% in test [19]. Also, the growth in [13] is 94.4%; in [14] it was 127%; in [15], 101%; in [17], 69%; in [18] it was 95.6%; in test [20], 113%.

Take `c1ccc2c(c1)O[As](O[As]1Oc3ccccc3O1)O2`: the growth in test [1] is 29.9%; in [2] it was 24.8%; in [3] it was 1.6% (active); in test [4], 82.9%; in test [5], 1.07% (active); in [6], 36.9%. Further, the growth was 20.7% in test [7]; 43.8% in test [8]; 30.9% in test [9]; 44.4% in [10]; 5.79% (active) in [11]; 40.2% in test [19]. Moreover, the growth in [14] is 61.6%; in [15], 59.3%; in test [16], 16.5%; in test [17], 27.5%; in test [18], -28.3% (active).

`CC(=O)C(N)Cc1ccccc1` (stereo not drawn): the growth in test [1] was 103%; in test [2], 103%; in test [3], 86.7%; in test [4], 99.3%; in test [5] it was 84.2%; in [6], 83.6%. Also, the growth was 107% in test [7]; 92.6% in test [8]; 95.1% in test [9]; 114% in test [10]; 100% in test [12]; 95.7% in [19]. In addition, the growth in test [13] was 96.3%; in test [15], 99.7%; in test [16], 96.2%; in [20] it was 84.4%.

For `O=S(OO)c1cc(Cl)c(O)c(Cl)c1` (stereo not drawn), the growth in [1] was 99.2%; in test [2] it was 113%; in test [3] it was 78.5%; in test [4], 104%; in [5], 94%; in [6], 94.7%. For the same molecule, the growth in test [7] was 104%; in test [8], 101%; in [9], 96.4%; in [10], 98.9%; in test [11], 110%; in test [19], 101%. In addition, the growth in test [14] is 100%; in [15] it was 100%; in [16] it was 91.3%; in test [18] it was 103%; in test [20], 91%.

`Cc1nc2ccccc2c(=O)n1-c1ccccc1F`: the growth in test [1] is 103%; in [2] it was 103%; in test [3], 82.1%; in test [4], 104%; in test [5] it was 88.1%; in test [6], 86.6%. The growth in test [7] was 100%; in [8], 105%; in [9], 103%; in [10] it was 111%; in test [12] it was 89.3%; in test [19] it was 95%. Moreover, the growth was 88.1% in [13]; 98% in test [14]; 104% in test [15]; 96.4% in [16]; 89.3% in test [18]; 99.1% in test [20].

Take `CN1CCN(c2ccc(Cl)cc2)CC1`: the growth was 20.1% in [1]; 26.4% in test [2]; 111% in test [3]; 93.9% in test [4]; 70.1% in test [5]; 107% in test [6]. Besides, the growth in [7] was 101%; in test [8] it was 86.4%; in test [9], 70.5%; in test [10] it was 99.1%; in test [12] it was 107%; in [19], 90.7%. Also, the growth in test [13] is 86.1%; in [14], 102%; in [15], -11.9% (active); in test [16] it was 24.1%; in test [17] it was 97%; in test [18] it was 48.7%. Also, the growth in [20] is 87.3%.
